According to PubChem BioAssay (EPA / NIEHS):
Where a structure was tested more than once in an assay, its records may differ in their call. Calls of active or inactive are those of the source. The calls were made as follows: active = hit-call score of the fitted dose curve at least 0.9, where 1 is the maximum; inactive = score below 0.9.

experiment: BSK_SAg_Proliferation: Cell Proliferation Assessment in the BioMAP Diversity Plus: SAg Assay (AID 2283095); conditions: primary human HUVEC with PBMC;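 also: relative cell number as total protein by SRB absorbance in sub-confluent culture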
Summary of the method: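 Human umbilical vein endothelial cells co-cultured with peripheral blood mononuclear cells; total protein measured by sulforhodamine B staining (0.1% SRB after 10% TCA fixation), absorbance at 560 nm, at 96 h. Bidirectional fit against DMSO baseline.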

| SMILES | AC50 | outcome |
| --- | --- | --- |
| CC(C)(COCC1CO1)COCC1CO1 (stereo not given) | 36.7 µM (active) | – |
| Cc1ccc2nc3sc(=O)sc3nc2c1 | 7.93 µM (active) | – |
| c1ccc(-c2cccc(-c3ccccc3)c2)cc1 | 29.2 µM (active) | – |
| CCCCOC(=O)COC(=O)c1ccccc1C(=O)OCCCC | – | inactive |
| O=C(Cc1ccccc1)OCCc1ccccc1 | – | inactive |
| CCN(CC)C(=O)C(Cl)=C(C)OP(=O)(OC)OC | – | inactive |
| O=[N+]([O-])c1cccc2ccccc12 | – | inactive |
| Cc1cc(Cl)ccc1OC(C)C(=O)O (stereo not given) | – | inactive |
| CCOP(=O)(OCC)SCCSCC | – | inactive |
| Cc1cc(C)cc(C)c1 | – | inactive |
| CCOP(=S)(OCC)OP(=S)(OCC)OCC | 20 µM (active) | – |
| OC(Cc1ccccc1Cl)(Cn1cncn1)C1(Cl)CC1 (stereo not given) | – | inactive |
| COCC(=O)N(c1c(C)cccc1C)[C@H](C)C(=O)OC | – | inactive |
| Oc1c(Br)cc(Br)cc1Br | 20 µM (active) | – |
| O=C(O)COc1cc(Cl)c(Cl)cc1Cl | – | inactive |
| c1ccc2sc(SNC3CCCCC3)nc2c1 | 29.2 µM (active) | – |
| Oc1c(Cl)cc(Cl)cc1Cl | – | inactive |
| O=S(=O)(C(Cl)(Cl)Cl)C(Cl)(Cl)Cl | 0.798 µM (active) | – |
| Oc1cccc(-c2ccccc2)c1 | 20 µM (active) | – |

| SMILES | AC50 | outcome |
| --- | --- | --- |
| OCCCCO | 0.61 µM (active) | inactive |
| C[C@]12CC[C@@H](O)C[C@@H]1CC[C@@H]1[C@@H]2CC[C@]2(C)C(=O)CC[C@@H]12 | – | inactive |
| Cc1cccc(OP(=O)(Oc2cccc(C)c2)Oc2cccc(C)c2)c1 | – | inactive |
| CCC(C)(C#N)N=NC(C)(C#N)CC (stereo not given) | – | inactive |
| O=C1C=CC(=O)c2ccccc21 | 0.125 µM (active) | – |
| CCOP(=S)(OCC)SCS(=O)(=O)C(C)(C)C | – | inactive |
| CCCCN(CCCC)C(=S)[S-].CCCCN(CCCC)C(=S)[S-].[Ni+2] | – | inactive |
| Cc1ccccc1OP(=O)(Oc1ccccc1)Oc1ccccc1 | – | inactive |
| Nc1c(Oc2ccccc2)cc(O)c2c1C(=O)c1ccccc1C2=O | – | inactive |
| O=C(CCl)NCO | – | inactive |
| CCCCCCCCCCCCN(C)C | – | inactive |
| Cc1ccc(OP(=O)(Oc2ccc(C)cc2C)Oc2ccc(C)cc2C)c(C)c1 | 12.9 µM (active) | – |
| CCOC(=O)CC(=O)CCl | 16.2 µM (active) | – |
| O=c1oc2ccccc2c(O)c1C(CC(O)c1ccc(-c2ccc(Br)cc2)cc1)c1ccccc1 (stereo not given) | 26.4 µM (active) | – |
| CC(C)(C)c1cc([N+](=O)[O-])cc(C(C)(C)C)c1O | – | inactive |
| Cc1ccccc1OP(=O)(Oc1ccccc1C)Oc1ccccc1C | 12.7 µM (active) | – |
| OCCN(CCO)CCO | – | inactive |
| Cc1c([N+](=O)[O-])c(C)c([N+](=O)[O-])c(C(C)(C)C)c1[N+](=O)[O-] | 6.82 µM (active) | – |

experiment: BSK_SAg_SRB: Viability Assessment in the BioMAP Diversity Plus: SAg Assay (AID 2283096); conditions: primary human HUVEC with PBMC;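 also: cells read one day after compound addition; hits may be either gain or loss of signal compared with DMSO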
Summary of the method: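 Human umbilical vein endothelial cells co-cultured with PBMC, read 24 h after compound dosing. Total protein measured by sulforhodamine B staining (0.1% SRB after 10% TCA fixation, absorbance 560 nm); bidirectional fit versus DMSO baseline.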

| SMILES | outcome | AC50 |
| --- | --- | --- |
| CC(C)(COCC1CO1)COCC1CO1 (stereo not given) | inactive | – |
| Cc1ccc2nc3sc(=O)sc3nc2c1 | – | 5 µM (active) |
| c1ccc(-c2cccc(-c3ccccc3)c2)cc1 | – | 27.5 µM (active) |
| CCCCOC(=O)COC(=O)c1ccccc1C(=O)OCCCC | inactive | – |
| O=C(Cc1ccccc1)OCCc1ccccc1 | inactive | – |
| CCN(CC)C(=O)C(Cl)=C(C)OP(=O)(OC)OC | inactive | – |
| O=[N+]([O-])c1cccc2ccccc12 | inactive | – |
| Cc1cc(Cl)ccc1OC(C)C(=O)O (stereo not given) | inactive | – |
| CCOP(=O)(OCC)SCCSCC | inactive | – |
| Cc1cc(C)cc(C)c1 | inactive | – |
| CCOP(=S)(OCC)OP(=S)(OCC)OCC | inactive | – |
| OC(Cc1ccccc1Cl)(Cn1cncn1)C1(Cl)CC1 (stereo not given) | inactive | – |
| COCC(=O)N(c1c(C)cccc1C)[C@H](C)C(=O)OC | inactive | – |
| Oc1c(Br)cc(Br)cc1Br | – | 31.7 µM (active) |
| O=C(O)COc1cc(Cl)c(Cl)cc1Cl | inactive | – |
| c1ccc2sc(SNC3CCCCC3)nc2c1 | inactive | – |
| Oc1c(Cl)cc(Cl)cc1Cl | inactive | – |
| O=S(=O)(C(Cl)(Cl)Cl)C(Cl)(Cl)Cl | – | 3.74 µM (active) |
| Oc1cccc(-c2ccccc2)c1 | – | 20 µM (active) |

| SMILES | outcome | AC50 |
| --- | --- | --- |
| OCCCCO | inactive | – |
| C[C@]12CC[C@@H](O)C[C@@H]1CC[C@@H]1[C@@H]2CC[C@]2(C)C(=O)CC[C@@H]12 | inactive | – |
| Cc1cccc(OP(=O)(Oc2cccc(C)c2)Oc2cccc(C)c2)c1 | inactive | – |
| CCC(C)(C#N)N=NC(C)(C#N)CC (stereo not given) | inactive | – |
| O=C1C=CC(=O)c2ccccc21 | – | 5.33 µM (active) |
| CCOP(=S)(OCC)SCS(=O)(=O)C(C)(C)C | inactive | – |
| CCCCN(CCCC)C(=S)[S-].CCCCN(CCCC)C(=S)[S-].[Ni+2] | inactive | – |
| Cc1ccccc1OP(=O)(Oc1ccccc1)Oc1ccccc1 | – | 31.6 µM (active) |
| Nc1c(Oc2ccccc2)cc(O)c2c1C(=O)c1ccccc1C2=O | – | 2.22 µM (active) |
| O=C(CCl)NCO | inactive | – |
| CCCCCCCCCCCCN(C)C | inactive | – |
| Cc1ccc(OP(=O)(Oc2ccc(C)cc2C)Oc2ccc(C)cc2C)c(C)c1 | – | 20 µM (active) |
| CCOC(=O)CC(=O)CCl | inactive | – |
| O=c1oc2ccccc2c(O)c1C(CC(O)c1ccc(-c2ccc(Br)cc2)cc1)c1ccccc1 (stereo not given) | – | 19.1 µM (active) |
| CC(C)(C)c1cc([N+](=O)[O-])cc(C(C)(C)C)c1O | – | 0.215 µM (active) |
| Cc1ccccc1OP(=O)(Oc1ccccc1C)Oc1ccccc1C | – | 9.8 µM (active) |
| OCCN(CCO)CCO | inactive | – |
| Cc1c([N+](=O)[O-])c(C)c([N+](=O)[O-])c(C(C)(C)C)c1[N+](=O)[O-] | inactive | – |
